Experimental findings from PubChem BioAssay AID1159606 (Sanford-Burnham Center for Chemical Genomics, 2016) are described below.

The structures appear in SMILES notation. Hit rate of the full screen: of about 360,000 compounds, about 7,300 (2%) were called active. The full list was thinned out, with actives kept by preference. Values without a mark were called inactive. Cut-off read from the data, not from the text of the source: active = inhibition above about 50%; inactive = the rest.

The nature of the test: blockers of TWEAK-induced Fn14 reporter activity – luciferase reporter cells, uHTS, primary screen (AID 1159606). As to conditions: TWEAK-stimulated Fn14 reporter cells, luciferase luminescence, 8 h; at 10 µM; stronger effect = higher value. Background: In a reporter assay the amount or activity of a reporter protein is the signal.
By inhibition is commonly meant the change of the read-out against control, counted positive when it falls. As to `CCCc1ccc(-c2c(C)sc(NC(=O)c3ccnn3C)c2C#N)cc1`, the inhibition was 13.3%. For the compound `CC(Oc1ccc2c(-c3ccccc3)cc(=O)oc2c1)C(=O)NC(Cc1c[nH]c2ccccc12)C(=O)O` (centres undefined), the inhibition was -2.3%.

Turning to `CN(c1ccccc1)S(=O)(=O)c1cc(C(=O)N2CCN(c3ncccn3)CC2)ccc1Cl`, the inhibition was -62.5%. In the case of `CC(C)CN(CC(C)C)CC(O)CN(c1ccccc1)S(=O)(=O)c1ccccc1[N+](=O)[O-]` (centres undefined), the inhibition is 16%.

Consider `CCCCc1ccc(S(N)(=O)=O)cc1`, for which the inhibition is -10.5%. With `CCc1nc2ccc(C(=O)Nc3cc(-c4ccccc4)ccc3OC)cn2c1N(CC)CC(=O)N(C)C` the figure was 9.07%; with `CCC1NC(=O)c2cccnc2-n2c1nc1ccc(C)cc1c2=O` (centres undefined), -40.1%. With `O=C(Nc1ccncc1)c1c(F)cccc1F`, the inhibition is 66.7% (active). Consider `CCCc1cc(C(=O)Nc2ccc(Cl)cn2)cs1`, for which the inhibition was 58.8% (active). Then `O=C(CCl)Nc1ccc(Sc2ccc(NC(=O)CCl)cc2)cc1`, with -24.1%; and `COc1ccc(N(C(=O)c2snc(C(N)=O)c2N)C(C(=O)NC2CCCC2)c2ccc(C)o2)c(OC)c1` (centres undefined), with 22.4%; and `O=C(Cn1cnc2ccccc2c1=O)NCC1COc2ccccc2O1` (centres undefined), with 9.26%. Turning to `CCOC(=O)c1c(C2CC2)csc1NC(=O)CSCc1c(C)noc1C`, the inhibition is -9.7%.

`Cc1ccc(F)c(S(=O)(=O)NC(=O)C2(C)CCN2C(=O)c2ccco2)c1` (centres undefined): the inhibition is 4.06%. With `CCCc1ccc(OCCNC(=O)c2ccccc2Br)cc1`, the inhibition was -12.5%. In the case of `CN(C)NC(=O)c1csnc1-c1c(Cl)cccc1Cl`, the inhibition was 4.17%. Take `Cc1ccccc1NC(=S)NC(=O)Cc1ccc(Cl)cc1`: the inhibition is 9.93%. Turning to `CN(C)CCCOc1ccc(-c2ccc3nccn3c2)cn1`, the inhibition is -18.9%.

Take `O=C(c1ccc(Oc2ccc(Cl)cc2)c([N+](=O)[O-])c1)N1CCCC1`: the inhibition is -4.37%. With `O=C(Nc1nc(-c2ccc3c(c2)OCO3)cs1)c1ccncc1` the figure was 57.8% (active).

`Cc1ccc(-c2csc(NC3OC(=O)c4ccccc43)n2)cc1` (centres undefined): the inhibition was 85.8% (active). For `Cc1ccccc1S(=O)(=O)N1[C@@H](c2cccc(Cl)c2)C(C(=O)OC(C)(C)C)=CC[C@H]1c1ccc(Cl)cc1`, the inhibition was -24.3%. In the case of `Cc1ccc(C2Nc3ccccc3C(=O)N2CCN2CCNC2=O)cc1` (centres undefined), the inhibition was -6.92%. Consider `CCOc1ccc(NCCC(=O)c2ccc3c(c2)OCO3)cc1`, for which the inhibition is -3.49%. Regarding `CCCc1cc(=O)oc2c(C)c(OC(C)C(=O)NCC(O)c3ccccc3)ccc12` (centres undefined), the inhibition was -28.2%.

Turning to `CNC(=O)C1CN(C(=O)c2cccc(S(=O)(=O)N3CCc4ccccc43)c2)c2ccccc2O1` (centres undefined), the inhibition is 11.3%. In the case of `COc1ccc(CN2C(=O)C(CC(=O)NCCN3CCOCC3)CC(C(=O)N(C(C)C)C(C)C)=C2C)cc1` (centres undefined), the inhibition was 14.2%. For the compound `Cc1cc(Cl)c(S(=O)(=O)Nc2ccc3c(c2)OCCO3)cc1OCC(N)=O`, the inhibition is 86.8% (active). Take `CC(C)Cn1c(SCC(=O)Nc2ccc(Cl)cc2F)nc(O)cc1=O`: the inhibition is 0.05%. `CC1(NC(=O)CCS(=O)(=O)c2ccc(Cl)cc2)CCS(=O)(=O)C1` (centres undefined): the inhibition is 17.8%. In the case of `CCOC(=O)c1c(-c2ccc(C)cc2)csc1/N=C(\C)C1=C(O)c2ccccc2C1=O`, the inhibition is 66.2% (active). Consider `O=C(NCc1ccccc1)C1c2ccccc2OCC(=O)N1CCCN1CCOCC1` (centres undefined), for which the inhibition was -1.12%. In the case of `O=C(Nc1nnc(COc2ccccc2)s1)Nc1ccccc1F`, the inhibition was 62.4% (active). For the compound `COc1cccc(CNc2nc(NCc3ccccc3OC)nc3ccsc23)c1`, the inhibition is 63.1% (active). As to `CC(C)NS(=O)(=O)c1ccc(NC(=O)c2cccnc2)cc1`, the inhibition was -3.3%.

For `NS(=O)(=O)c1cc(C(=O)NCCOc2ccccc2)c(Cl)cc1Cl`, the inhibition is 3.06%.

As to `COc1ccc(CCNC(=S)NC(=O)/C=C/c2ccc(C)cc2)cc1OC`, the inhibition is -15.4%. Regarding `Cc1cccc(C(=O)Nc2nnc(S(=O)(=O)N3CCCCCC3)s2)c1`, the inhibition is -46.1%.

Take `CC(Oc1ccc(F)cc1)C(=O)Nc1ccccc1C(=O)NC1CC1` (centres undefined): the inhibition is 8.99%. With `CC(=O)c1c(C)n(-c2ccc(C)cc2)c2ccc(O)cc12`, the inhibition was 15.6%.

For the compound `CC(NC(=O)Nc1ccccc1)C(c1cccs1)N1CCN(c2ccccc2)CC1` (centres undefined), the inhibition was 1.76%. With `CC1(C(=O)NS(=O)(=O)c2ccccc2)CCN1C(=O)C1CCCCC1` (centres undefined), the inhibition was -10.4%. With `N#CCSc1nc2c(c(=O)n1Cc1ccccc1)C1(CCCC1)Cc1ccccc1-2` the figure was 13.4%. Turning to `Cc1c(Cl)c([N+](=O)[O-])nn1CC(=O)NCCCN1CCOCC1`, the inhibition was 55.9% (active). Consider `CCCCn1c(O)c(N=NC(=O)Cn2c(C(F)(F)F)nc3ccccc32)c2ccccc21`, for which the inhibition was -12.1%.

On to `O=C(CSc1cccc2cccnc12)N/N=C/c1cccnc1`, for which the inhibition was 73.4% (active). With `Cc1ccc(-c2noc(CSc3nnc(-c4ccncc4)n3-c3ccc(F)cc3)n2)cc1`, the inhibition was 1%. For the compound `CC1(C(=O)NS(=O)(=O)c2ccc(C#N)cc2)CCN1C(=O)CC1CCCC1` (centres undefined), the inhibition is 1.67%. For the compound `COC(=O)C1NN=C(C(=O)c2ccc(Br)cc2)C1c1cccc(Br)c1` (centres undefined), the inhibition is 48.4%. Consider `O=C(/C=C/[C@H]1O[C@@H](n2ccc(=O)[nH]c2=O)[C@H](O)[C@@H]1O)NCc1ccccn1`, for which the inhibition is 9.38%. In the case of `CCc1ccc(-c2nc(SCC(=O)NC3CCCC3)n[nH]2)cc1`, the inhibition is 66.6% (active). As for `CCN1C(=O)/C(=C2\SC(N3CCCCC3)=NC2=O)c2ccccc21`, the inhibition is -25.1%. Turning to `CCOC(=O)[C@]12CCCC=C1N(Cc1cccc3ccccc13)C(=O)[C@H](CC(=O)NCC13CC4CC(CC(C4)C1)C3)C2`, the inhibition is 25.4%.

Consider `CC(=O)NCC(=O)N(C)C(C(=O)Nc1ccc2c(c1)OCCO2)c1ccccc1` (centres undefined), for which the inhibition is 7.79%.

Consider `Cc1cccc(C)c1NC(=O)CN1CCN(c2ccc(F)cc2)CC1`, for which the inhibition is 0%.

Consider `Cc1ccc2nc(SC(C)C(=O)NCc3ccco3)[nH]c2c1` (centres undefined), for which the inhibition was 46%.

Take `CN(C)c1nc(=Nc2cccc(Cl)c2)ss1`: the inhibition was 5.73%.

Regarding `N#Cc1ccc(-c2nc3c(Cl)cc(C(F)(F)F)cn3c2Cc2ccccc2C(F)(F)F)cc1`, the inhibition is -2.71%. `COC(=O)[C@@]1(Sc2ccc(C)cc2)CC(=O)N(c2cccc(SC)c2)[C@@H]1c1ccccc1`: the inhibition is 69.9% (active).
